“And” between values parts separate entries of the source, which are not always exact repeats. Identical values can stand only once. Records with an inconclusive call do not appear. The source made the active and inactive calls. Unless noted, no rule for the calls is given here.
How the values were obtained:
[1] = qHTS profiling for inhibitors of Plasmodium falciparum (HB3) proliferation (AID 743324; active = well fitted curve in the direction sought with a large enough effect; an effect the other way counts as inactive or inconclusive;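 also: 100% = DMSO vehicle wells and 0% = artemisinin-treated control wells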); settings: Plasmodium falciparum HB3 blood-stage proliferation; at 28.7 µM (top of the series) unless noted
In short: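 SYBR Green fluorescence (485 ex/535 em) of lysed cultures, incubated overnight at room temperature in the dark, quantifies parasite DNA. Infected erythrocytes at 0.3% parasitemia and 2.5% hematocrit were exposed 72 h; values normalized to DMSO and 0.29 uM artemisinin controls.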

[2] = qHTS profiling of the MIPE4 collection as inhibitors of Plasmodium falciparum (3D7) proliferation (AID 743344);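 also: scaled between DMSO vehicle wells and 0.29 µM artemisinin as full inhibition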; settings: P. falciparum 3D7 in erythrocytes, SYBR Green DNA fluorescence, 72 h; at 28.5 µM (top of the series) unless noted
In short: (§1)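 Parasite DNA was quantified by SYBR Green I fluorescence (ex 485, em 535 nm) after overnight lysis in saponin/Triton buffer at room temperature. Cultures at 0.3% parasitemia and 2.5% hematocrit were first exposed to compound for 72 h at 37 C; signals were normalised to artemisinin (0.29 uM) and vehicle wells.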

[3] = qHTS profiling of the MIPE4 collection as inhibitors of Plasmodium falciparum (DD2) proliferation (AID 743345); settings: P. falciparum Dd2 in erythrocytes, SYBR Green DNA, 72 h; at 28.5 µM (top of the series) unless noted
In short: as §1

[4] = qHTS profiling of the MIPE4 collection as inhibitors of Plasmodium falciparum (DD2) proliferation (Rep 2) (AID 743346); settings: P. falciparum Dd2 in erythrocytes, SYBR Green DNA, 72 h; at 28.5 µM (top of the series) unless noted
In short: as §1

[5] = qHTS profiling of the MIPE4 collection as inhibitors of Plasmodium falciparum (HB3) proliferation (AID 743347);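 also: plate controls were DMSO vehicle wells for no effect and artemisinin wells for full effect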; settings: P. falciparum HB3 in erythrocytes, SYBR Green DNA, 72 h; at 28.5 µM (top of the series) unless noted
In short: as §1

[6] = High-throughput drug toxicity screening in the BPDCN cell line Gen2.2 (AID 1224824); settings: Gen2.2 BPDCN cells; at 45.8 µM (top of the series) unless noted;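 also: cells exposed to compounds for 48 h before reading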
In short: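 Gen2.2 cells, 500 per well in phenol red-free RPMI with 10% FBS, exposed to compounds 48 h at 37 C, 5% CO2; viability by CellTiter-Glo luminescence. Percent activity scaled to DMSO (100%) and 9.2 uM bortezomib final (0%).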

[7] = High-throughput drug toxicity screening in the BPDCN cell line Cal-1 (AID 1224825); settings: Cal-1 BPDCN cell viability, qHTS; at 45.8 µM (top of the series) unless noted
In short: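 Percent activity derived from CellTiter-Glo luminescence, scaling DMSO to 100% and 9.2 uM final bortezomib to 0%. BPDCN Cal-1 cells (500/well, RPMI plus 10% FBS) incubated with compounds 48 hours at 37C before reading.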

[8] = qHTS assay for measurement of the activity of small molecule inhibitors on Zika virus induced Caspase-3 activity in human iPSC derived neural progenitor cells (hNPCs) (AID 1224857; active = well fitted curve in the direction sought with a large enough effect; an effect the other way counts as inactive or inconclusive; also: % of control where 0% means no effect; nearly all actives have a fitted effect of over 65% in size)
In short: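 Zika virus (2 FFU/cell) infection of human iPSC-derived NPCs, 6 h, following 1 h compound preincubation. Read-out: Caspase-Glo 3/7 luminescence.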

Row | Compound | remaining proliferation (% of control), lower = more inhibition [1] | parasite growth, % of DMSO control [2] | parasite growth remaining, % of DMSO control (lower = more inhibition) [3] | parasite growth, % of control (lower = inhibition) [4] [%] | growth, % of control [5] [%] | cell viability, % of control (lower = more cytotoxic) [6] | viability (% of control) [7] | Potency [8]
1 | CCn1c(-c2nonc2N)nc2cnc(Oc3cccc(NC(=O)c4ccc(OCCN5CCOCC5)cc4)c3)cc21 | 14.7% | 13.1% | 57.9% | 22.1 | 3.64 | 84.4% | 33.2% | 
2 | CC1(C)Cc2c(-c3ccccc3)c(-c3ccc(Cl)cc3)c(CC(=O)O)n2C1 | 7.77% | 61% | 90.7% | 63.6 | 82.7 | 71.9% | 78.3% | 
3 | O=C(c1cc(Cc2n[nH]c(=O)c3ccccc23)ccc1F)N1CCN(C(=O)C2CC2)CC1 | 57.9% and 59.4% | 23.5% | 92.7% |  | 35.9 | 71.5% | 45.4% | 
4 | O=c1[nH]cnc2[nH]ncc12 |  |  |  |  |  |  | 101% | inactive
5 | COc1ccccc1-c1cccc(-c2c(O)c3cc(C#N)c(Cl)cc3[nH]c2=O)c1 | 74.9% | 37.5% [at 57.5 µM] | 84.4% [at 57.5 µM] |  |  | 52.6% [at 92.2 µM] | 99.8% [at 92.2 µM] | 
6 | Cc1cnc(NC(=O)C2=C(O)c3ccccc3S(=O)(=O)N2C)s1 |  | 39% | 86.7% |  | 78.1 | 60.9% | 96.3% | 
7 | O=C1CCCC2=C1C(c1[nH]ncc1Cl)N=C(Nc1nc3ccccc3o1)N2 (stereo not given) | 114% | 20.6% | 10.9% | 8.08 | 55.2 | 73.8% | 82.3% | 
8 | c1ccc([C@H]2CN3CCSC3=N2)cc1 |  | 92.1% | 98.3% |  | 95.1 | 200% | 116% | inactive
9 | CCn1c(-c2nonc2N)nc2c(C#CC(C)(C)O)ncc(OC[C@H]3CCCNC3)c21 | 2.14% | 5.72% | 11.8% | 13.9 |  | 64.9% | 8.62% | 
10 | CCCn1c(=O)c2[nH]c(C34CC5CC3C[C@@H](C5)C4)nc2n(CCC)c1=O | 59.4% | 16.5% | 77.4% | 17.3 | 5.74 | 214% | 125% | 
11 | Cc1ccccc1C(OCCN(C)C)c1ccccc1 (stereo not given) |  | 64.6% | 60.2% |  | 87.3 | 149% | 93% | inactive
12 | CNCc1ccc(-c2[nH]c3cc(F)cc4c3c2CCNC4=O)cc1 | 54% | 47.4% | 85% | 51.1 | 18.7 | 80.5% | 15.1% | 
13 | O=C(NOC[C@H](O)CO)c1ccc(F)c(F)c1Nc1ccc(I)cc1F |  | 86.4% | 102% | 95.7 | 97.2 | 14.5% | 41.6% | 
14 | CCCCNc1cc(C(=O)O)cc(S(N)(=O)=O)c1Oc1ccccc1 |  | 87.9% | 99.3% | 102 | 84 | 596% | 113% | 
15 | Cc1ccc2c(c1)C(=O)[C@@]1(O)CCN(c3ccccc3)C1=N2 | 36.1% |  |  |  |  |  |  | 
16 | CC(C)c1onc(-c2c(Cl)cccc2Cl)c1COc1ccc(/C=C/c2cccc(C(=O)O)c2)c(Cl)c1 | 71.7% |  |  |  |  |  |  | 
